The list is not random: actives were taken first. Their share in the collection is about 4.1%.
hcDAF-12 act: H. contortus DAF-12 nuclear receptor activators, primary screen, cell-based, luminescence, HEK293, lit1-tk-luc reporter. HEK293 hcDAF-12 lit1-tk-luc reporter; 0% DMSO, 100% Δ7-dafachronic acid. activation, % at 6.8 µM. hit rate 1.4% among 370,000;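 active means activation above the mean of all tested compounds plus 3 SD, cut at about 5.5% in these data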
DAX1 inh-1: DAX1 (NR0B1) inhibitors on StAR promoter, primary screen, cell-based, luminescence, SF-1 (NR5A1), full-length DAX-1; hit rate 1.1% among 370,000; inhibition, % at 6.8 µM; AID 652010, 2013; HEK293T StAR-luciferase reporter, SF-1/DAX-1 repression relief;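 active means inhibition above the mean over all tested compounds plus 3 SD, cut at about 3.6% in these data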;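 further: higher inhibition means more luminescence from relief of DAX-1 repression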
ssDAF12 agonist: S. stercoralis DAF-12 nuclear receptor activators, primary screen, cell-based, luminescence, HEK293, GRIP1 co-expression, lit1-tk-luc; Nuclear hormone receptor DAF-12 (Strongyloides stercoralis); HEK293 ssDAF-12/GRIP1 lit1-tk-luc reporter; % of 3 µM dafachronic acid response; activation, % at 6.8 µM; hit rate 1% among 370,000;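 active means activation above the mean over all tested compounds plus 3 SD, cut at about 0.9% in these data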
hgDAF12 agonist: H. glycines DAF-12 receptor agonists, primary screen, cell-based, luminescence, HEK293, GAL4 fusion, UAS-luciferase; HEK293 GAL4-hgDAF12 UAS-luciferase reporter, agonist luminescence; normalized to butyrate control; activation, % at 6.8 µM; hit rate 1.8% among 370,000;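 active means activation above a cutoff set at the mean of all screened compounds plus 3 SD, cut at about 10% in these data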
DAX1 inh-2: DAX1 (NR0B1) inhibitors, primary screen, cell-based, HEK293, Gal4-DAX1, luciferase luminescence; HEK293 Gal4-DAX1 luciferase reporter; inhibition, % at 6.75 µM; hit rate 0.99% among 340,000;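 active means inhibition above the mean over all tested compounds plus 3 SD, cut at about 4.2% in these data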;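 further: inhibition shows as a rise in luminescence from relieved DAX1 repression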
DAX1 inh confirm: DAX1 (NR0B1) inhibitors relieving SF-1 repression, confirmation, cell-based, luminescence, HEK293T, full-length DAX-1, SF-1 activated StAR promoter; shares compounds with DAX1 inh-1; HEK293T StAR-promoter luciferase reporter, SF-1/DAX-1 repression; inhibition, % at 6.8 µM; hit rate 87% among 2,400; AID 652134, 2013;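 active means inhibition above the average of every tested compound plus 3 SD, cut at about 3.8% in these data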
Target sequence (P51843 whole entry, looked up): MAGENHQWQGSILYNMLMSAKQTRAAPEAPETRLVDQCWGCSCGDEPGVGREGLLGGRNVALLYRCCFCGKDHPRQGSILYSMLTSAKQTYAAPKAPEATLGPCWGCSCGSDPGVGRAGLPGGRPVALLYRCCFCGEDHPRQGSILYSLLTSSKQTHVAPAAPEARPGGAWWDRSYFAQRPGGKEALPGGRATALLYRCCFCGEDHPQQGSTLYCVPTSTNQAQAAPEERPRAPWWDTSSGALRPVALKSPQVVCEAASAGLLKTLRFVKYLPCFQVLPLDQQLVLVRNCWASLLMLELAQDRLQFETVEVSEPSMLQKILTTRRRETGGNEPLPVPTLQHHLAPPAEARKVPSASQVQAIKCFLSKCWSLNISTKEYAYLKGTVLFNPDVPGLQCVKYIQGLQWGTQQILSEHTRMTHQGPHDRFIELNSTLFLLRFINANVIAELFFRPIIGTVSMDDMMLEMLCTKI
SF1 mutant ctr: StAR reporter signal changes without DAX1, counter-screen for DAX1 inhibitor project, cell-based, luminescence, AF-2 mutant SF-1, transactivation | hit rate 78% among 2,400 | AID 652136, 2013 | HEK293 StAR-luciferase, SF-1 AF2 mutant | inhibition, % at 6.8 µM | shares compounds with DAX1 inh-1;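 active means inhibition above the mean of all tested compounds plus 3 SD, cut at about 3% in these data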
LXRb hcDAF ctr: LXR agonists, Gal4 luciferase reporter, confirmation, counter-screen for hcDAF-12 agonist project, cell-based, luminescence, HEK293, H. contortus campaign; activation, % at 6.8 µM; AID 743027, 2013; shares compounds with hcDAF-12 act; 3,400 tested, under 10 active; HEK293 Gal4-LXR tk-luc reporter, 24 h; normalized: DMSO 0%, positive control 100%;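 active means mean percent activation of the reporter above a cutoff set as the average over tested compounds plus their standard deviation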
hcDAF12 conf: H. contortus DAF-12 receptor agonists, confirmation, cell-based, luminescence, HEK293, lit1-tk-luc, triplicate | shares compounds with hcDAF-12 act | activation, % at 6.8 µM | hit rate 61% among 3,400 | HEK293 hcDAF-12 lit1-tk-luc reporter; % of Δ7-dafachronic acid response | AID 743032, 2013;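 active means mean activation across triplicate tests above the threshold derived from the earlier primary screen, cut at about 5.5% in these data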
hgDAF12 ag: H. glycines DAF-12 receptor agonists, confirmation, cell-based, luminescence, HEK293, GAL4-LBD fusion | shares compounds with hgDAF12 agonist | HEK293 GAL4-hgDAF12 luciferase reporter, agonist mode; percent of butyrate response | activation, % at 6.8 µM | hit rate 80% among 3,300 | AID 743050, 2013;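 active means mean activation over triplicate wells above the hit cutoff derived from the earlier primary screen, cut at about 11% in these data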
LXRb DAF12 ctr: LXR agonists, Gal4 luciferase reporter, confirmation, counter-screen for hgDAF-12 agonist project, cell-based, luminescence, HEK293, H. glycines campaign. shares compounds with hgDAF12 agonist. 24 h. activation, % at 6.8 µM. 3,300 tested, under 10 active. AID 743051, 2013;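 active means mean activation of the triplicate above a set limit carried over from the primary screen, none filed active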
Numbers stand for hits; i = inactive; nt = no result given.

SMILES | hcDAF-12 act | DAX1 inh-1 | ssDAF12 agonist | hgDAF12 agonist | DAX1 inh-2 | LXRb hcDAF ctr | hcDAF12 conf | others
CCC[C@H]1[C@@H](OC(=O)NCc2ccc(C(F)(F)F)cc2)CC[C@@]23CCCN2C(=O)CCC[C@@H]13 | i | nt | i | i | nt | nt | nt
O=C(Nc1ccc(O)c(-c2nc3ccccc3s2)c1)C1=COCCO1 | i | i | i | i | i | nt | nt
COc1cccc(NC(=O)c2ccc3c(c2)CCCC3)c1 | 7.9 | 17.9 | 1.2 | 17.4 | i | i | i | DAX1 inh confirm=13.4;SF1 mutant ctr=8.2;hgDAF12 ag=17.9;LXRb DAF12 ctr=i
CC(=O)c1c(C)[nH]c(C(=O)NCCc2ccc(Cl)cc2)c1C | i | i | i | i | i | nt | nt
CC(C)c1cc(C(=O)Nc2cc(Br)ccc2O)no1 | i | i | i | i | i | nt | nt
Cc1nc2ccc(-c3nc4ccccc4[nH]3)cc2[nH]1 | 8.3 | 5.6 | i | 19.2 | i | i | 8.1 | DAX1 inh confirm=12.1;SF1 mutant ctr=6.4;hgDAF12 ag=19.1;LXRb DAF12 ctr=i
Cc1ccc2c(c1)C(=O)CC(c1ccccc1)S2 (centres undefined) | 7.7 | 19 | 1.5 | 20 | i | i | 6.5 | DAX1 inh confirm=13;SF1 mutant ctr=7.4;hgDAF12 ag=19;LXRb DAF12 ctr=i
N#CCC[C@H]1CC[C@]2(CCCN(Cc3ccc(Br)cc3)C2)O1 | i | i | i | i | nt | nt | nt
COc1ccccc1Cc1c(-c2ccc(C)cc2)nc2ccc(C)cn12 | i | 4.9 | i | 13.6 | nt | nt | nt | DAX1 inh confirm=7.0;SF1 mutant ctr=5.1;hgDAF12 ag=i;LXRb DAF12 ctr=i
O=C(Nc1ccccn1)c1ccc([N+](=O)[O-])cc1Cl | i | i | i | i | i | nt | nt
Cc1noc(C)c1-c1ccc(C(=O)Nc2ccccc2)c2occc12 | i | 9.7 | 1.0 | 18.4 | nt | nt | nt | DAX1 inh confirm=11.5;SF1 mutant ctr=i;hgDAF12 ag=12.9;LXRb DAF12 ctr=i
CCCCNS(=O)(=O)CC1NCc2ccc(C)cc21 (centres undefined) | i | i | i | i | nt | nt | nt
Cc1ccc(NC(=O)COc2ccccc2[N+](=O)[O-])nc1 | 7.3 | 4.7 | 1.7 | 18.0 | i | i | 9.3 | DAX1 inh confirm=10.8;SF1 mutant ctr=5.9;hgDAF12 ag=12.3;LXRb DAF12 ctr=i
O=C(NNC1=C(C(=O)C(F)(F)F)CCC1)c1ccc(Cl)cc1 | i | i | i | i | i | nt | nt
Cc1ccc(-c2noc(/C=C/c3ccccc3)n2)cc1 | i | i | i | i | i | nt | nt
CCn1c(C)cc(C=C2C(=O)c3ccccc3C2=O)c1C | 17 | 5.6 | 4.4 | 18 | i | i | 15 | DAX1 inh confirm=15;SF1 mutant ctr=8.0;hgDAF12 ag=15;LXRb DAF12 ctr=i
O=C(O)c1ccc(N=Nc2c(O)[nH]c3ccccc23)cc1 | 12.1 | 5.9 | 2.0 | 15.8 | i | i | 9.9 | DAX1 inh confirm=10.6;SF1 mutant ctr=5.7;hgDAF12 ag=16.8;LXRb DAF12 ctr=i

Compound activity: PubChem BioAssay, The Scripps Research Institute Molecular Screening Center
